{"source": "the supplement of paper PMC6555819"}
{"tested_on": "THRa homodimer (NR concentration 90 nM)", "experiment": "PBM binding z-score (relative to random genomic background probes); higher = stronger binding; sequences stand for … in GC…GCGATTGACAGCGTAGAATGAAGG", "method_in_brief": "(§1)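 Scanned fluorescence from custom Agilent 4×180K protein-binding microarrays was regression-normalized. Binding z-scores use random background probes as reference. Ligand-free nuclear receptor dimers were incubated on the arrays for 1 h and detected with antibodies against each partner (one per run).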"}
{"sequence": "CTGAGTAGGTTACGAGGGGGCATTCAGTGCGAAT", "PBM binding z-score": 0.778}
{"sequence": "TCGAGTAGTTTACGGGGGCATTCAGGGATGAAGA", "PBM binding z-score": 1.05}
{"sequence": "CTCTGTAGGTTAAGGGGGTCATTCAGTTTGAAAG", "PBM binding z-score": 2.34}
{"sequence": "CTATGTAGGTTAAGGGGGGCATTCAGTTTGAAAG", "PBM binding z-score": 2.39}
{"sequence": "CTATGCAGGTTAAGGGGGTCATTCAGTTTGAAAG", "PBM binding z-score": 2.28}
{"sequence": "CCGAGTAGGTTACGAGAGGGCATTCAGTGCGAAT", "PBM binding z-score": -0.738}
{"sequence": "CTATGTAGGTTAAGGGGGTCGTTCAGTTTGAAAG", "PBM binding z-score": 1.62}
{"sequence": "CTATGTCGGTTAAGGGGGTCATTCAGTTTGAAAG", "PBM binding z-score": 3.17}
{"sequence": "TCGAGGAGGTTACGGGGGCATTCAGGGATGAAGA", "PBM binding z-score": 1.88}
{"sequence": "TCGAGTAGGTTACAGGGGCATTCAGGGATGAAGA", "PBM binding z-score": 0.735}
{"sequence": "TCGAGTAGGTTACGGGGGCATTTAGGGATGAAGA", "PBM binding z-score": 1.4}
{"sequence": "CTATCTAGGTTAAGGGGGTCATTCAGTTTGAAAG", "PBM binding z-score": 2.14}
{"sequence": "CTATGTAGGTTAAGGGGGTCATTCAATTTGAAAG", "PBM binding z-score": 1.83}
{"sequence": "CCGAGTTGGTTACGAGGGGGCATTCAGTGCGAAT", "PBM binding z-score": 0.911}
{"sequence": "CTATGTATGTTAAGGGGGTCATTCAGTTTGAAAG", "PBM binding z-score": 2.88}
{"sequence": "TCGAGTAGGTTACCGGGGCATTCAGGGATGAAGA", "PBM binding z-score": 0.104}
{"sequence": "TCTAGTAGGTTACGGGGGCATTCAGGGATGAAGA", "PBM binding z-score": 2.2}
{"sequence": "TCGAGTAGGTTACGGGGCCATTCAGGGATGAAGA", "PBM binding z-score": 0.44}
{"sequence": "CCGGGTAGGTTACGAGGGGGCATTCAGTGCGAAT", "PBM binding z-score": 0.875}
{"sequence": "TCGAGTAGGTTACGGGGGCATTCAAGGATGAAGA", "PBM binding z-score": 1.06}
{"sequence": "CTAAGTAGGTTAAGGGGGTCATTCAGTTTGAAAG", "PBM binding z-score": 2.28}
{"sequence": "TCGAGTAGCTTACGGGGGCATTCAGGGATGAAGA", "PBM binding z-score": 0.239}
{"sequence": "TCGAGTAGGTTACGGGGGCATTCACGGATGAAGA", "PBM binding z-score": 1.23}
{"sequence": "CTATGTAAGTTAAGGGGGTCATTCAGTTTGAAAG", "PBM binding z-score": 2.28}
{"sequence": "CTATGTAGGTTATGGGGGTCATTCAGTTTGAAAG", "PBM binding z-score": 2.67}
{"sequence": "TCGAGTAGGTTACGGGGGCATTCCGGGATGAAGA", "PBM binding z-score": 0.954}
{"sequence": "CTATGTAGGTTAAGGGGGTCATTCACTTTGAAAG", "PBM binding z-score": 1.72}
{"sequence": "TCGAGTAGGTTATGGGGGCATTCAGGGATGAAGA", "PBM binding z-score": 1.84}
{"sequence": "CCGAGTAGGATACGAGGGGGCATTCAGTGCGAAT", "PBM binding z-score": -0.158}
{"sequence": "CTATGTAGGTTAAGGGGGTCATTCAGTTTGAAAG", "PBM binding z-score": 2.19}
{"sequence": "TCGAGTAGGTTACGGGGGCGTTCAGGGATGAAGA", "PBM binding z-score": 1.34}
{"sequence": "TCGAGTAGGTTACGGGGGCATTAAGGGATGAAGA", "PBM binding z-score": 0.949}
{"sequence": "CCGAGTAGGTTATGAGGGGGCATTCAGTGCGAAT", "PBM binding z-score": 1.86}
{"sequence": "CCGAGTAGCTTACGAGGGGGCATTCAGTGCGAAT", "PBM binding z-score": -0.07}
{"sequence": "TCGAGTAGGTTACGGGGGTATTCAGGGATGAAGA", "PBM binding z-score": 1.08}
{"sequence": "CCGTGTAGGTTACGAGGGGGCATTCAGTGCGAAT", "PBM binding z-score": 1.23}
{"sequence": "CTATGTAGGGTAAGGGGGTCATTCAGTTTGAAAG", "PBM binding z-score": 2.95}
{"sequence": "CTATGTAGGTTAAGGGTGTCATTCAGTTTGAAAG", "PBM binding z-score": 0.005}
{"sequence": "CCTAGTAGGTTACGAGGGGGCATTCAGTGCGAAT", "PBM binding z-score": 0.978}
{"tested_on": "VDR homodimer (NR concentration 270 nM)", "experiment": "PBM binding z-score (relative to random genomic background probes); higher = stronger binding; sequences stand for … in GC…GCGATTGACAGCGTAGAATGAAGG", "method_in_brief": "as §1"}
{"sequence": "CTGAGTAGGTTACGAGGGGGCATTCAGTGCGAAT", "PBM binding z-score": 3.31}
{"sequence": "TCGAGTAGTTTACGGGGGCATTCAGGGATGAAGA", "PBM binding z-score": 3.23}
{"sequence": "CTCTGTAGGTTAAGGGGGTCATTCAGTTTGAAAG", "PBM binding z-score": 5.47}
{"sequence": "CTATGTAGGTTAAGGGGGGCATTCAGTTTGAAAG", "PBM binding z-score": 4.81}
{"sequence": "CTATGCAGGTTAAGGGGGTCATTCAGTTTGAAAG", "PBM binding z-score": 5.99}
{"sequence": "CCGAGTAGGTTACGAGAGGGCATTCAGTGCGAAT", "PBM binding z-score": 2.06}
{"sequence": "CTATGTAGGTTAAGGGGGTCGTTCAGTTTGAAAG", "PBM binding z-score": 4.04}
{"sequence": "CTATGTCGGTTAAGGGGGTCATTCAGTTTGAAAG", "PBM binding z-score": 6.54}
{"sequence": "TCGAGGAGGTTACGGGGGCATTCAGGGATGAAGA", "PBM binding z-score": 3.86}
{"sequence": "TCGAGTAGGTTACAGGGGCATTCAGGGATGAAGA", "PBM binding z-score": 1.42}
{"sequence": "TCGAGTAGGTTACGGGGGCATTTAGGGATGAAGA", "PBM binding z-score": 3.52}
{"sequence": "CTATCTAGGTTAAGGGGGTCATTCAGTTTGAAAG", "PBM binding z-score": 7.21}
{"sequence": "CTATGTAGGTTAAGGGGGTCATTCAATTTGAAAG", "PBM binding z-score": 5.01}
{"sequence": "CCGAGTTGGTTACGAGGGGGCATTCAGTGCGAAT", "PBM binding z-score": 4.2}
{"sequence": "CTATGTATGTTAAGGGGGTCATTCAGTTTGAAAG", "PBM binding z-score": 6.32}
{"sequence": "TCGAGTAGGTTACCGGGGCATTCAGGGATGAAGA", "PBM binding z-score": -0.232}
{"sequence": "TCTAGTAGGTTACGGGGGCATTCAGGGATGAAGA", "PBM binding z-score": 3.82}
{"sequence": "TCGAGTAGGTTACGGGGCCATTCAGGGATGAAGA", "PBM binding z-score": 0.657}
{"sequence": "CCGGGTAGGTTACGAGGGGGCATTCAGTGCGAAT", "PBM binding z-score": 2.55}
{"sequence": "TCGAGTAGGTTACGGGGGCATTCAAGGATGAAGA", "PBM binding z-score": 2.77}
{"sequence": "CTAAGTAGGTTAAGGGGGTCATTCAGTTTGAAAG", "PBM binding z-score": 6.08}
{"sequence": "TCGAGTAGCTTACGGGGGCATTCAGGGATGAAGA", "PBM binding z-score": 2.71}
{"sequence": "TCGAGTAGGTTACGGGGGCATTCACGGATGAAGA", "PBM binding z-score": 2.93}
{"sequence": "CTATGTAAGTTAAGGGGGTCATTCAGTTTGAAAG", "PBM binding z-score": 5.94}
{"sequence": "CTATGTAGGTTATGGGGGTCATTCAGTTTGAAAG", "PBM binding z-score": 6.69}
{"sequence": "TCGAGTAGGTTACGGGGGCATTCCGGGATGAAGA", "PBM binding z-score": 2.67}
{"sequence": "CTATGTAGGTTAAGGGGGTCATTCACTTTGAAAG", "PBM binding z-score": 5.5}
{"sequence": "TCGAGTAGGTTATGGGGGCATTCAGGGATGAAGA", "PBM binding z-score": 2.57}
{"sequence": "CCGAGTAGGATACGAGGGGGCATTCAGTGCGAAT", "PBM binding z-score": 2.57}
{"sequence": "CTATGTAGGTTAAGGGGGTCATTCAGTTTGAAAG", "PBM binding z-score": 4.98}
{"sequence": "TCGAGTAGGTTACGGGGGCGTTCAGGGATGAAGA", "PBM binding z-score": 3.52}
{"sequence": "TCGAGTAGGTTACGGGGGCATTAAGGGATGAAGA", "PBM binding z-score": 2.81}
{"sequence": "CCGAGTAGGTTATGAGGGGGCATTCAGTGCGAAT", "PBM binding z-score": 3.74}
{"sequence": "CCGAGTAGCTTACGAGGGGGCATTCAGTGCGAAT", "PBM binding z-score": 2.86}
{"sequence": "TCGAGTAGGTTACGGGGGTATTCAGGGATGAAGA", "PBM binding z-score": 1.21}
{"sequence": "CCGTGTAGGTTACGAGGGGGCATTCAGTGCGAAT", "PBM binding z-score": 3.94}
{"sequence": "CTATGTAGGGTAAGGGGGTCATTCAGTTTGAAAG", "PBM binding z-score": 6.62}
{"sequence": "CTATGTAGGTTAAGGGTGTCATTCAGTTTGAAAG", "PBM binding z-score": 1.42}
{"sequence": "CCTAGTAGGTTACGAGGGGGCATTCAGTGCGAAT", "PBM binding z-score": 3.98}
